Assay results taken from PubChem BioAssay (NCATS).
Results filed as inconclusive are left out. A number with no mark means an inactive call. Calls of active or inactive are those of the source. Calls come from the whole dose curve; tested in HEK293 reporter line.

assay: qHTS for Inhibitors of the Functional Ribonucleoprotein Complex (vRNP) of Lassa (LASV) Arenavirus: LASV Primary Screen - GLuc reporter signal (AID 1347082); details: LASV minigenome vRNP, Gaussia luciferase reporter; series mostly up to 57.5 µM; activity change, negative = inhibition: at the top concentration; note: nearly all actives have a fitted effect of over 60% in size
% is set by controls: 0 for no effect and ±100 for the full control effect; potency is the fitted concentration of half-maximal effect.

Row | Compound | activity change, negative = inhibition | Potency
1 | CCCCCN(CCC12CC3CC(CC(C3)C1)C2)C(=O)NCCCc1ccncc1 | -4.01% | –
2 | O=C(O)c1ccccn1 | 10.4% | –
3 | Cn1c(NCCN(CCO)CCCc2ccc([N+](=O)[O-])cc2)cc(=O)n(C)c1=O | -0.27% | –
4 | [Cl][In]([Cl])[Cl] | -21.5% [at 115 µM] | –
5 | COc1cc(Nc2ncc3c(n2)-c2ccc(Cl)cc2C(c2c(F)cccc2OC)=NC3)ccc1C(=O)O | -19.4% | –
6 | CCOc1ccn(-c2ccc(F)cc2)c(=O)c1C(=O)Nc1ccc(Oc2ccnc(N)c2Cl)c(F)c1 | -38.2% | –
7 | N#Cc1c(O)c2c(-c3ccc(-c4ccccc4O)cc3)csc2[nH]c1=O | 3.34% | –
8 | CC(C)OC(=O)C1=CN(C(=O)c2ccc(F)c(F)c2)CC(C)(C)c2c1[nH]c1ccccc21 | -21.8% | –
9 | CCOc1ccc(Nc2nc(-c3c(C)nc4ccccn34)cs2)cc1 | -44% | –
10 | Cc1cnc(Nc2ccc(OCCN3CCCC3)cc2)nc1Nc1cccc(S(=O)(=O)NC(C)(C)C)c1 | -1.82% | –
11 | CC(C)(C)C(O)/C=C/c1ccc2c(c1)OCO2 (stereo not given) | -18.2% | –
12 | CCCCCCCc1ccc(CCc2cccc(O)c2C(=O)O)cc1 | -3.01% | –
13 | C#CC(C)(CC)OC(=O)c1ccccc1C(=O)O (stereo not given) | -13% | –
14 | c1cc(-c2cnn3cc(-c4ccc(OCCN5CCCCC5)cc4)cnc23)ccn1 | – | 34.3 µM (active)
15 | COc1cc(S(N)(=O)=O)cc(C(=O)O)c1OC | -22.9% | –
16 | O=C(NCCS(=O)(=O)c1ccc(C(F)(F)F)cn1)c1ccc(Cl)cc1 | 22.1% | –
17 | O=C(O)c1ccccc1O | -1.28% | –
18 | Cc1cc(Nc2nc(N[C@@H](C)c3ncc(F)cn3)ncc2Cl)n[nH]1 | -4.74% | –
19 | CC1(C)CCC(c2ccc(Cl)cc2)=C(CN2CCN(c3ccc(C(=O)NS(=O)(=O)c4ccc(N[C@H](CCN5CCOCC5)CSc5ccccc5)c(S(=O)(=O)C(F)(F)F)c4)cc3)CC2)C1 | -24.1% | –
20 | S=c1[nH]c2ccccc2s1 | -24.4% [at 115 µM] | –

Row | Compound | activity change, negative = inhibition | Potency
21 | COc1ncc(-c2ccc3nccc(-c4ccnnc4)c3c2)cc1NS(=O)(=O)c1ccc(F)cc1F | – | 0.0485 µM (active)
22 | CC(=O)Oc1ccccc1C(=O)O | – | inactive
23 | Nc1ccc(-c2ccc3ncc4ccc(=O)n(-c5cccc(C(F)(F)F)c5)c4c3c2)cn1 | – | 0.0024 µM (active)
24 | NC(=O)c1ccc(-c2nc(-c3ccc4c(c3)OCO4)c(-c3ccccn3)[nH]2)cc1 | -2.89% | –
25 | CCC=CC[C@H]1C(=O)CC[C@@H]1CC(=O)OC | 4.9% | –
26 | O=C(C=Cc1c(C(=O)O)[nH]c2cc(Cl)cc(Cl)c12)Nc1ccccc1 | -5.93% | –
27 | O=C(C1CC1)N1CC[C@@H](Cn2c(-c3ccc(-c4ccc5occc5c4)cc3)nc3cnccc32)C1 | -31.9% | –
28 | CC(C)C(=O)Nc1ncc(-c2cc(C(F)F)nn2-c2c(Cl)cccc2Cl)s1 | -54.6% | –
29 | COc1ccc(-c2ccc3c(N4CCOC[C@H]4C)nc(N4CCOC[C@H]4C)nc3n2)cc1CO | – | 0.0097 µM (active)
30 | NC(CO)(CO)CCc1ccc(Sc2cccc(OCc3ccccc3)c2)cc1Cl | -36% | –
31 | Clc1ccc2ncc(-c3cccc(NC4CNC4)n3)n2c1 | -18.1% | –
32 | CC(=O)OCC(=O)[C@@]1(O)[C@H](C)C[C@H]2[C@@H]3C=C(C)C4=Cc5c(cnn5-c5ccccc5)C[C@]4(C)[C@@H]3[C@@H](O)C[C@@]21C | 7.48% | –
33 | O=C(O)c1ccccc1NCCc1ccccc1 | 5.8% | –
34 | CC[C@@H]1C(=O)OC[C@@H]1Cc1cncn1C | -3.87% | –
35 | O=C(Nc1ccc(OC(F)(F)F)cc1)c1sccc1NCc1ccnc2ccccc12 | 13.9% | –
36 | Cc1cccc(C)c1NC(=O)c1ccc(N)cc1 | 0.679% | –
37 | Nc1ccccc1NC(=O)c1ccc(CNc2nccc(-c3cccnc3)n2)cc1 | -27.5% | –
38 | Nc1cccc(S(=O)(=O)N2CCCN(S(=O)(=O)c3ccc4c(c3)OCCO4)CC2)c1 | -25.4% | –
39 | Cc1ccc(NC(=O)c2cccc(C(C)(C)C#N)c2)cc1Nc1ccc2ncn(C)c(=O)c2c1 | -31.7% | –
40 | CCCOC(=O)c1ccc(O)cc1 | – | inactive
